High-throughput results: PubChem BioAssay, National Center for Advancing Translational Sciences (NCATS)
FBPA Giardia inh – qHTS Assay for Inhibitors of Fructose-1,6-bisphosphate Aldolase from Giardia Lamblia. A8B2U2. purified Giardia FBPA. Potency, µM (highest dose often 59.6 µM), most hits filed as inhibitors. hit rate 0.71% among 290,000. AID 2451, 2010; further: nearly all actives have a fitted effect of over 55% in size
Target sequence (A8B2U2 whole entry, looked up): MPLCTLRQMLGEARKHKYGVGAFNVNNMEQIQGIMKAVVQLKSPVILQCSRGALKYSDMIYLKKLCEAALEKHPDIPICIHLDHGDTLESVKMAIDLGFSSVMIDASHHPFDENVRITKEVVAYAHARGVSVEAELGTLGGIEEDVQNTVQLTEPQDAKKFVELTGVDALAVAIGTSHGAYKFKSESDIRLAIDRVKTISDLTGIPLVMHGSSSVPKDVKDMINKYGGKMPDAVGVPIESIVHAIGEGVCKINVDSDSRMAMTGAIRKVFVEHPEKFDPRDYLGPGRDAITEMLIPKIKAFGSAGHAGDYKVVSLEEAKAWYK
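Giardia FBPA (40 nM reagent) was preincubated 10 min at RT with compound (up to 57.5 uM final), then substrate plus GAPDH/TPI/NAD/arsenate coupling system with diaphorase/resazurin was added; resorufin fluorescence (525/598 nm) was read after 20 min.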
Tb PYK inh – qHTS of Trypanosoma Brucei Inhibitors. pyruvate kinase (Trypanosoma brucei), Q57TT1. TbPYK enzyme, Kinase-Glo Plus ATP luminescence, 45 min. Potency, µM (top dose mostly 76.8 µM), usual class: inhibitors. hit rate 0.12% among 410,000. AID 624173, 2012; further: nearly all actives have a fitted effect of over 50% in size
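ADP (130 uM final) triggers the TbPYK reaction after compound addition; incubation is 45 min at room temperature. Kinase-Glo Plus is then added and luminescence imaged. Normalized data are fitted to concentration-effect curves.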
LmPK inh – qHTS Assay for Inhibitors of Leishmania Mexicana Pyruvate Kinase (LmPK). Q27686. purified LmPK, Kinase-Glo ATP luminescence, 1 h. hit rate 0.37% among 290,000. Potency, µM (doses to about 57.5 µM), most hits filed as inhibitors
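ATP generated from ADP (0.1 mM) and PEP (0.5 mM) by 0.1 nM LmPK over 1 h at room temperature (pH 7.2 imidazole buffer) was detected by coupled luciferase luminescence. Values were normalized to uninhibited and no-enzyme wells.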
RE007 growth inh – qHTS Assay for Inhibitors of the HIV-1 protein Vpr. hit rate 0.21% among 360,000. S. pombe RE007 Vpr strain, BacTiter-Glo ATP luminescence, 24 h. AID 651644, 2012. Potency, µM (top dose mostly 92.2 µM), usual class: inhibitors; active means well fitted falling curve with a large enough effect; inconclusive means small, poorly fitted or top-dose-only effect; inactive means no such curve, though single readings can be large or run the other way; further: nearly all actives have a fitted effect of over 50% in size
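Fission yeast RE007 carrying one integrated HIV-1 vpr copy, seeded at OD 0.01 in PMG+AL medium with 23 nL pinned compound. Grown 24 h at 30 degrees; viability read by BacTiter-Glo luminescence after 5 min.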
Numbers stand for hits; – = inactive; ? = inconclusive; · = no result shown; [ ] = another dose, or the depositor's remark. This is a sample that favours compounds with a hit; in the whole collection about 0.95% have one here. Unless noted, the call rests on the fitted dose curve; in most records, active means well fitted curve in the direction sought with a large enough effect; inconclusive means small, poorly fitted or top-dose-only effect, or another doubt; inactive means no such curve, though single readings can be large; an effect the other way counts as inactive or inconclusive.

SMILES | FBPA Giardia inh | Tb PYK inh | LmPK inh | RE007 growth inh
O=C(/C=C/c1ccccc1Cl)Nc1ccccc1 | – | – | 14µM | ?
FC(F)(F)c1cccc(NCc2n[nH]c(=S)n2C2CCCCC2)c1 | – | 13µM | ? | –
CC[C@@]12CCCN3CCc4c(n(c5ccccc45)[C@](O)(C(=O)OC)C1)[C@H]32 | – | · | · | ·
CCN1C(=O)CC(N2CCC(C(=O)N3CCOCC3)CC2)C1=O (stereo not given) | – | – | – | ?
O=C(Nc1ncc([N+](=O)[O-])s1)c1cccc([N+](=O)[O-])c1 | ? | – | 13µM | –
CCn1c(-c2ccc3[nH]c(C)c(C)c3c2)n[nH]c1=S | – | ? | 28µM | –
S=c1[nH]nc([C@@H]2C[C@H]2c2ccccc2)n1-c1ccccc1 | – | 4µM | ? | –
O=C1CC(N(O)C2CC(=O)N(Cc3ccccc3)C2=O)C(=O)N1Cc1ccccc1 (stereo not given) | – | – | – | 45µM
O=C(O)CN1C(=O)/C(=C\c2ccc(OC(=O)c3ccco3)cc2)SC1=S | ? | – | – | –
COc1ccc(NC(=O)/C(Cl)=C(/Cl)S(=O)Cc2ccc(Cl)cc2)cn1 (stereo not given) | – | – | – | 4.5µM
CCOC(=O)N1CCN(C(=O)CCC(=O)c2ccc(OCC)cc2)CC1 | – | – | – | –
Cn1c(C(=O)N2CCCC2)cc2c(=O)n(C)c3ccccc3c21 | – | – | – | –
COc1ccc(CCn2c(NCc3ccco3)nc3c2c(=O)[nH]c(=O)n3C)cc1 | – | – | – | –
C[C@@H]1CCN(C(=O)CC#N)C[C@@H]1N(C)c1ncnc2[nH]ccc12 | · | – | · | ·
O=C(Nc1nc2ccc(F)cc2s1)c1ccccn1 | ? | ? | 18µM | 14µM
COc1cc(OC)cc(N2C(=O)CC(N3CCC(C(=O)N4CCCCC4)CC3)C2=O)c1 (stereo not given) | · | – | – | 32µM
Cc1ccc(C)c(-n2c(-c3csc(C)c3)n[nH]c2=S)c1 | – | ? | 7.9µM | –
CC(C)Oc1ccc(C(=O)CCN2CCCCC2)cc1 | – | – | – | 40µM
Cc1cc(O)c2ccccc2c1O | · | – | · | ·
Cc1ccccc1OCc1nc2ccccc2[nH]1 | – | – | 18µM | ?
Cc1ccc(C(=O)N2CCN(c3cccc(Cl)c3)CC2)cc1-n1c(C)nc2cccnc21 | · | –[15.4 µM] | · | ·
COc1ccccc1OCC(=O)Nc1ccccn1 | – | ? | 13µM | ?
Cn1c(C(=O)N2CCN(c3ncccn3)CC2)cc2c(=O)n(C)c3ccccc3c21 | 18µM | – | – | –
CC1(C)Cc2ccccc2-c2n[nH]c(=S)n21 | – | 2.8µM | 7.1µM | –
Cc1cn2c(=O)cc(COC(=O)c3cccc(NC(=O)c4ccc(C(C)(C)C)cc4)c3)nc2s1 | · | – | · | ·
SMILES | FBPA Giardia inh | Tb PYK inh | LmPK inh | RE007 growth inh
O=C(O)CCNc1cc2ccccc2cc1C(=O)O | 4.5µM | – | – | –
O=C(Nc1ccc(OC(=O)c2ccco2)cc1)c1ccco1 | – | – | 14µM | ?
S=c1[nH]nc(COc2ccccc2)n1Cc1ccccc1 | – | ? | – | –
Cc1nnc(NC(=O)CN2CCN(Cc3c(Cl)cccc3Cl)CC2)s1 | – | – | – | –
O=C(N/N=C/c1ccc2ncccc2c1)c1ccco1 | – | – | 14µM | –
Cc1ccc(-n2c(-c3ccncc3)n[nH]c2=S)cc1C | – | ? | – | –
O=C1CC(N2CCC(c3nc4ccccc4[nH]3)CC2)C(=O)N1c1ccccc1F (stereo not given) | – | – | – | 35µM
Cc1cccc(/C(N)=N/OC(=O)c2ccc(F)cc2)c1 | – | ? | 4.5µM | ?
O=C1C(Nc2ccccc2)=C/C(=N/S(=O)(=O)c2cccs2)c2ccccc21 | ? | – | – | ?
C=CCc1ccc(OCCOCCN(C)C)c(OC)c1 | ? | – | – | –
COc1ccc([N+](=O)[O-])c(S(=O)(=O)c2ccc(Cl)cc2)n1 | – | – | – | 13µM
Fc1ccc(-n2[nH]nnc2=S)cc1N1CCCC1 | – | ? | – | –
O=C1CC(NCc2ccc(F)cc2)C(=O)N1c1ccccc1 (stereo not given) | – | – | – | –
CCc1nn(CC(=O)NC2CC2)c(=O)c2cc3c(OC)cccc3n12 | · | – | · | ·
CCOc1ccc(C(=O)Nc2ccc(C(=O)OCc3cc(=O)n4ccsc4n3)cc2)cc1 | · | – | · | ·
CC1CCN(C(=S)NC(=O)c2cccc([N+](=O)[O-])c2)CC1 | · | – | – | –
Oc1ccc2ccccc2c1C=Nc1ccccc1Br | – | – | – | –
Cc1ccc(C(=O)NN2C(=O)CSC2=S)cc1 | – | – | – | –
CN(C)c1ccc(-c2ccccc2)nn1 | – | – | 25µM | –
CC1=C(C(=O)NCc2ccccc2F)C2(CCCCC2)OC1=O | · | – | · | ·
COc1ccccc1-c1noc(-c2ccc(N3CCC(C)CC3)c([N+](=O)[O-])c2)n1 | · | – | · | ·
Cc1cn2c(=O)cc(COC(=O)c3ccc(NC(=O)COc4ccc(C)c(C)c4)cc3)nc2s1 | · | – | · | ·
Oc1ccc(NCc2cccc(OCc3ccccc3)c2)cc1 | 16µM | ? | – | –
[O-]/C(=C(\C(=S)Nc1cccc2ccccc12)[n+]1ccccc1)c1ccc2c(c1)OCCO2 | 10µM | – | – | –
CN(Cc1ccc(C(C)(C)C)cc1)c1cccc2ccccc12 | · | – | · | ·
SMILES | FBPA Giardia inh | Tb PYK inh | LmPK inh | RE007 growth inh
Cc1ccc(-n2c(-c3ccncc3)n[nH]c2=S)cc1 | – | ? | 16µM | –
COC(=O)c1ccc2c(c1)C(C)(C)C(/C=C/c1ccccc1O)=[N+]2C | ? | ? | 14µM | ?
Cc1cc(C)nc(SC2CC(=O)N(c3ccc(C)c(C)c3)C2=O)n1 (stereo not given) | – | – | – | –
N/C(Cc1ccc(Cl)cc1Cl)=N\OC(=O)c1cccs1 | – | – | – | 18µM
CCCOc1ccc(N2C(=O)CC(N3CCC(c4nncn4CC)CC3)C2=O)cc1 (stereo not given) | – | – | – | 12.6µM
O=C(N/N=C1/C[C@@H](O)[C@@H](O)[C@@H]2[C@@H]3C(=O)N(C[C@@H]4CCCO4)C(=O)[C@H]3CC[C@H]12)OCc1ccccc1 | –[12.9 µM] | · | · | ·
O=C(OCn1ncc(Cl)c(Cl)c1=O)c1cccc(C(F)(F)F)c1 | – | – | – | 44.7µM
COc1ccc(NC(=O)N2CCc3ccccc32)cc1 | – | ? | 13µM | ?
COc1ccc2c(c1OC)C(=O)OC2Nc1nc(-c2cc3ccccc3oc2=O)cs1 (stereo not given) | – | – | 22µM | ?
